“And” between values parts separate entries of the source, which are not always exact repeats. Identical values can stand only once. Records with an inconclusive call do not appear. The source made the active and inactive calls. Unless noted, calls follow the shape of the dose curve; as a rule, active = well fitted curve in the direction sought with a large enough effect in the repeat runs; inconclusive = weak or mixed curves; inactive = no such curve, though single readings can be large; an effect the other way counts as inactive or inconclusive.
Tests used:
[1] = biological target: Acetylcholinesterase (Homo sapiens) (UniProt P22303); assay: Acetylcholinesterase (AChE) small molecule antagonists: enzyme-based qHTS assay with human liver microsomes (AID 1347399; calls by dose curve; also: nearly all actives have a fitted effect of over 60% in size); conditions: Potency: qHTS inhibition
How it was run: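 Recombinant human AChE (50 mU/mL in the enzyme mix) and human liver microsomes (0.25 mg/mL final) were preincubated with compound and NADPH (0.25 mg/mL final) for 30 min at 37 C. Acetylthiocholine/DTNB was then added; thiocholine was read colorimetrically after 10 min at room temperature.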

[2] = biological target: Cytochrome P450 2D6 (Homo sapiens) (UniProt P10635); assay: Cytochrome P450 Family 2 Subfamily D Member 6 (CYP2D6) small molecule antagonists: luciferase reporter qHTS assay (AID 1671196); also: nearly all actives have a fitted effect of over 50% in size
How it was run: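 CYP2D6 enzyme–substrate mix was held with compound for 10 min at room temperature, then NADPH regeneration solution was added and the reaction ran 1 h at room temperature. Luciferin product was detected by luminescence after 20 min with detection reagent.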

[3] = biological target: Cytochrome P450 2C19 (Homo sapiens) (UniProt P33261); assay: Cytochrome P450 Family 2 Subfamily C Member 19 (CYP2C19) small molecule antagonists: luciferase reporter qHTS assay (AID 1671197); also: nearly all actives have a fitted effect of over 65% in size
How it was run: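 First, compounds are pinned into enzyme-substrate mix and held 10 min at room temperature. Second, NADPH regeneration solution is added and plates incubate 1 h at 37C. Third, detection reagent is added and luminescence read after 20 min.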

[4] = biological target: Cytochrome P450 2C9 (Homo sapiens) (UniProt P11712); assay: Cytochrome P450 Family 2 Subfamily C Member 9 (CYP2C9) small molecule antagonists: luciferase reporter qHTS assay (AID 1671198); also: nearly all actives have a fitted effect of over 50% in size
How it was run: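 P450-Glo proluciferin substrate with CYP2C9 enzyme; 10 min RT preincubation, then NADPH regeneration 1 h at 37C; luciferin detection reagent 20 min RT, luminescence in relative luminescence units.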

[5] = biological target: Cytochrome P450 1A2 (Homo sapiens) (UniProt P05177); assay: Cytochrome P450 Family 1 Subfamily A Member 2 (CYP1A2) small molecule antagonists: luciferase reporter qHTS assay (AID 1671199); also: nearly all actives have a fitted effect of over 50% in size
How it was run: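 Human CYP1A2 activity measured with a P450-Glo proluciferin substrate; compounds in DMSO preincubated 10 min at room temperature with enzyme-substrate mix, then NADPH regeneration system added for 1 h. Luciferin detection reagent, 20 min, luminescence read.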

[6] = biological target: Voltage-gated inwardly rectifying potassium channel KCNH2 (Homo sapiens) (UniProt Q12809); assay: Human Ether-a-go-go-Related Gene (hERG) channel small molecule antagonists: fluorescence cell-based qHTS assay (AID 1671200); also: nearly all actives have a fitted effect of over 50% in size
How it was run: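 hERG-U2OS cells plated overnight at 37 C, loaded with FluxOR II dye 1 h at RT in dark; after 10 min, thallium stimulus added. Fluorescence (480/540 nm) read kinetically for 2 min at 1 s intervals.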

[7] = biological target: Cytochrome P450 3A4 (Homo sapiens) (UniProt P08684); assay: Cytochrome P450 Family 3 Subfamily A Member 4 (CYP3A4) small molecule antagonists: luciferase reporter qHTS assay (AID 1671201); also: nearly all actives have a fitted effect of over 50% in size
How it was run: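 P450-Glo CYP3A4 luminescent assay: compounds preincubated 10 min at room temperature with enzyme and proluciferin substrate, NADPH regeneration added, 1 h room-temperature reaction, stopped with luciferin detection reagent; luminescence read after 20 min. Ketoconazole positive control.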

Measured: Potency
Potency is read from the fitted curve at half-maximal effect.

Sequence of Voltage-gated inwardly rectifying potassium channel KCNH2 (Homo sapiens) (Q12809 whole entry, looked up): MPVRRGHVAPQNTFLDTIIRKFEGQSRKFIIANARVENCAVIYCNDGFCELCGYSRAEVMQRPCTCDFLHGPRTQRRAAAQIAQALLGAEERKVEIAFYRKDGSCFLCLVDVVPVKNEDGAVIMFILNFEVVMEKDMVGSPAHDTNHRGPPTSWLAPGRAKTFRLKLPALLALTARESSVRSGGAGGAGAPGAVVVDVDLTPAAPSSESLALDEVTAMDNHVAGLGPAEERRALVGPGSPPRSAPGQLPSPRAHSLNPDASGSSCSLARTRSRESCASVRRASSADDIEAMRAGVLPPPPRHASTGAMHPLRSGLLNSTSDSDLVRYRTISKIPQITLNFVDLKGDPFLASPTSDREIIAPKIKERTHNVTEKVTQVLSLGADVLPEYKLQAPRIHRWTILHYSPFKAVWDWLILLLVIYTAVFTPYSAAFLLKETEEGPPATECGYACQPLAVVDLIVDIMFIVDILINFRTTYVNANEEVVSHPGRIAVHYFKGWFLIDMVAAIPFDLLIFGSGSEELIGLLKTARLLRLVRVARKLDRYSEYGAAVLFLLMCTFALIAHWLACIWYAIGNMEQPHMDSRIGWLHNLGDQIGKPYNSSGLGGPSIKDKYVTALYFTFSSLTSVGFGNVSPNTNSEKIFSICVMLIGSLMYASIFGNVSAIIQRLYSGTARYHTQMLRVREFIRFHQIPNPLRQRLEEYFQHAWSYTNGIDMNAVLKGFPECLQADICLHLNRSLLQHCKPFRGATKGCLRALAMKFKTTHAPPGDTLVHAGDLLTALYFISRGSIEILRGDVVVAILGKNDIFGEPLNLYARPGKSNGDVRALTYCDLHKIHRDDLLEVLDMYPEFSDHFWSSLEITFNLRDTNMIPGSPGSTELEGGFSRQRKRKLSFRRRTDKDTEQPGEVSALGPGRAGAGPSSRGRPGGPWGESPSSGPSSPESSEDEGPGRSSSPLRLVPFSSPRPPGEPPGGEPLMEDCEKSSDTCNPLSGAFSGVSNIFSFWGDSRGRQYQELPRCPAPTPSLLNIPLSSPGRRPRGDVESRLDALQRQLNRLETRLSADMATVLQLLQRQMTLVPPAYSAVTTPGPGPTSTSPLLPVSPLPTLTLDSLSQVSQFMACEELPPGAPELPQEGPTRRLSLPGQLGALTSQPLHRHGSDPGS
Sequence of Cytochrome P450 3A4 (Homo sapiens) (P08684 whole entry, looked up): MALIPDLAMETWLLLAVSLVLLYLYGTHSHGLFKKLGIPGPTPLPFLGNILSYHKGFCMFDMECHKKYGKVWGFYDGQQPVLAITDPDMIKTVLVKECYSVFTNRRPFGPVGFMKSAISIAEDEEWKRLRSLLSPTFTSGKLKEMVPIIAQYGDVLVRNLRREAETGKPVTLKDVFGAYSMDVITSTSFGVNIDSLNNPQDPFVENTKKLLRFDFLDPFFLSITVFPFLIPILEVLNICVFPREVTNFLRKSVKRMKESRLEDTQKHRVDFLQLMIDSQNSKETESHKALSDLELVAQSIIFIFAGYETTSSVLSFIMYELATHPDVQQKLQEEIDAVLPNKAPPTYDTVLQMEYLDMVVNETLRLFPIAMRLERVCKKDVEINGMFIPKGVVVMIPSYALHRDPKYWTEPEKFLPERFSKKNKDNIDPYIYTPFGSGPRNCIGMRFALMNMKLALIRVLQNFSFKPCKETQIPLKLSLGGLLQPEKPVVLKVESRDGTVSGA
Sequence of Cytochrome P450 2C9 (Homo sapiens) (P11712 whole entry, looked up): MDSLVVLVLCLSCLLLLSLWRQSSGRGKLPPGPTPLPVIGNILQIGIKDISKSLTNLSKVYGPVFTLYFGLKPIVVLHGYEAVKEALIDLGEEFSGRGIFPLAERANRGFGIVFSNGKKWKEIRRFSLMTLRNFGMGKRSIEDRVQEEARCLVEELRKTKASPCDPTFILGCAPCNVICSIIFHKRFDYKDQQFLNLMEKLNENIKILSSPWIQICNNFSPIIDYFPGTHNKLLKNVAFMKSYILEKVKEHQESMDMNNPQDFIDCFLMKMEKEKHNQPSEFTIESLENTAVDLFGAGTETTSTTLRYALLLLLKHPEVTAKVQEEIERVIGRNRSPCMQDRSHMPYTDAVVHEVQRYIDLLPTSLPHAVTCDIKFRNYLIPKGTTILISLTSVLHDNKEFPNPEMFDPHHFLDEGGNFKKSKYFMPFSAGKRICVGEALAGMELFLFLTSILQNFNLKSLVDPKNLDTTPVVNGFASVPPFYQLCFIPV
Sequence of Acetylcholinesterase (Homo sapiens) (P22303 whole entry, looked up): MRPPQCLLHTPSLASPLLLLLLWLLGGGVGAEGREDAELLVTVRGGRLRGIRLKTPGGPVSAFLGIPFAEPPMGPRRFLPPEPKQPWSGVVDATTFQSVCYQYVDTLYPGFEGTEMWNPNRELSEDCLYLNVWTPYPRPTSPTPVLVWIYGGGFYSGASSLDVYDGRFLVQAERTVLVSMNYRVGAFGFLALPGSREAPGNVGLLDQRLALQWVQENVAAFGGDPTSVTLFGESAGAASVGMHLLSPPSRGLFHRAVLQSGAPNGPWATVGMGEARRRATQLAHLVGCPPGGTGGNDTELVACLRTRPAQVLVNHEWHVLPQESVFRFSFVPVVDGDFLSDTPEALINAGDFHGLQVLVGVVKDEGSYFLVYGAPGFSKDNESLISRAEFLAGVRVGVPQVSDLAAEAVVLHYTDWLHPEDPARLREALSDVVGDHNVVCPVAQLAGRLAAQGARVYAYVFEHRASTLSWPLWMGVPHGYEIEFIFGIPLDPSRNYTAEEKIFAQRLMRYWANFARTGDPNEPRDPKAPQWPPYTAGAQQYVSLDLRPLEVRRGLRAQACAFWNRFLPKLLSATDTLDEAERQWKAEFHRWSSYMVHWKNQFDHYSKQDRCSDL
Sequence of Cytochrome P450 2C19 (Homo sapiens) (P33261 whole entry, looked up): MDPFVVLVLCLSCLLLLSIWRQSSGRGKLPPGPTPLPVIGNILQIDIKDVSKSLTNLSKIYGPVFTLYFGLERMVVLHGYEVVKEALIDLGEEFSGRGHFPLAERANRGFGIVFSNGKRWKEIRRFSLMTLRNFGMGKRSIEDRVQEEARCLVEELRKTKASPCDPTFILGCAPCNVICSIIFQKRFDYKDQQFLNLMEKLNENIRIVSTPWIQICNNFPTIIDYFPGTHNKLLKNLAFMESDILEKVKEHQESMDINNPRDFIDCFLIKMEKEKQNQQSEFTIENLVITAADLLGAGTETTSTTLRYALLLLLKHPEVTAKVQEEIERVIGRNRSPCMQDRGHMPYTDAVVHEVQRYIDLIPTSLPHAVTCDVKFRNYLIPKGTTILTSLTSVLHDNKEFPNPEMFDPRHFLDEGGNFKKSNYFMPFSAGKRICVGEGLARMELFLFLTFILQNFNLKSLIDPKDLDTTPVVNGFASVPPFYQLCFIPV
Sequence of Cytochrome P450 2D6 (Homo sapiens) (P10635 whole entry, looked up): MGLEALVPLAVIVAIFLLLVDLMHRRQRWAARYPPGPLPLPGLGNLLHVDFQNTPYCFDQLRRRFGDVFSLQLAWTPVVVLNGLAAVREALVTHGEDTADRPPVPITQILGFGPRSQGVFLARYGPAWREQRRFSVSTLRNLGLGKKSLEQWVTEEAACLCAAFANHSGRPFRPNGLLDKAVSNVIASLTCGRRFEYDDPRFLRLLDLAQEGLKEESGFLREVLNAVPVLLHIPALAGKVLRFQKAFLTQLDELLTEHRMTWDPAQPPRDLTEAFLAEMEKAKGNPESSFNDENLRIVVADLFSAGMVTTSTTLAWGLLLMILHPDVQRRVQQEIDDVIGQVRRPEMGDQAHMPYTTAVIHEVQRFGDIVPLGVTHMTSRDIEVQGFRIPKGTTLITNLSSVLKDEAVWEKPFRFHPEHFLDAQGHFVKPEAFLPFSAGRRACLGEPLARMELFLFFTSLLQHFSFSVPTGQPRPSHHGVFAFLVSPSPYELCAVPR
Sequence of Cytochrome P450 1A2 (Homo sapiens) (P05177 whole entry, looked up): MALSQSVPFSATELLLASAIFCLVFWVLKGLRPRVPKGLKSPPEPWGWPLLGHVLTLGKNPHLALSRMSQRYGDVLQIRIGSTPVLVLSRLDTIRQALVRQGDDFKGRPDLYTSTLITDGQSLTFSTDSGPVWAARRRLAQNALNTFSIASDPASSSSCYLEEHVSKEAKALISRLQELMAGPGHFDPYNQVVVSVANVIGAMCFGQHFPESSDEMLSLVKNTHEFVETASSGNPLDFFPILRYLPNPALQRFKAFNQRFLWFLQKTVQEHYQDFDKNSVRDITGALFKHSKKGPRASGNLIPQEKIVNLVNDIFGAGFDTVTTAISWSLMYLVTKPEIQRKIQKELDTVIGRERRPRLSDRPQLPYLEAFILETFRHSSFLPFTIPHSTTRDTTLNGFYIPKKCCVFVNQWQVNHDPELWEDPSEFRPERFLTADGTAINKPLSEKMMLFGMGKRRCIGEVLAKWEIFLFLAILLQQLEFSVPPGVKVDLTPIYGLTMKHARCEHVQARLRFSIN

CCOP(=O)(NC(C)C)Oc1ccc(SC)c(C)c1 (stereo not given)
inactive: [6]
active: [1] 71 µM | [2] 5.02 µM | [3] 1.59 µM | [4] 11.9 µM | [5] 2.75 µM

Clc1ccc(CO/N=C(\Cn2ccnc2)c2ccc(Cl)cc2Cl)c(Cl)c1
inactive: [1]

Oc1ccccc1Br
inactive: all assays above

N#C/C=C/C#N
active: [2] 74.4 µM | [3] 18.7 µM | [4] 37.3 µM | [5] 29.6 µM
inactive: [1] | [6]

CN(C)C1CSSSC1
active: [2] 39.9 µM | [3] 35.6 µM | [4] 28.3 µM | [5] 63.3 µM
inactive: [1] | [6] | [7]

C[C@]12CC[C@@H]3c4ccc(OC(=O)N(CCCl)CCCl)cc4CC[C@H]3[C@@H]1CC[C@@H]2O
inactive: all assays above

c1cc[c]([Sb]([c]2ccccc2)[c]2ccccc2)cc1
inactive: [1] | [2] | [5]
active: [3] 17.8 µM | [4] 17.8 µM

COc1cc(C=O)cc2c1[C@H](COC(N)=O)[C@]1(OC(C)=O)ON2C[C@H]2[C@@H]1N2C(C)=O
inactive: all assays above

CC1(C)CC/C(=C/c2ccc(Cl)cc2)C1(O)Cn1cncn1 (stereo not given)
inactive: [1]
active: [2] 12.6 µM | [3] 0.223 µM | [4] 1.12 µM | [5] 35.4 µM

N#CCc1ccc(Cl)cc1
active: [3] 39.9 µM | [5] 31.7 µM
not listed: [7]
inactive: all other assays above

NC(=O)CCl
inactive: all assays above

O=[N+]([O-])c1c2ccccc2cc2ccccc12
inactive: [1] | [6]
active: [2] 2.22 µM | [3] 11.1 µM | [4] 11.1 µM | [5] 0.3 µM

C=CCC1=C(C)C(OC(=O)C2C(C=C(C)C)C2(C)C)CC1=O (stereo not given)
inactive: [1]
active: [2] 30 µM | [3] 1.69 µM | [4] 6.71 µM | [5] 25.9 µM | [6] 29.2 µM

Clc1ccc(CSC(Cn2ccnc2)c2ccc(Cl)cc2Cl)cc1 (stereo not given)
inactive: [1]

CCc1nn(C)c(C(=O)NCc2ccc(C(C)(C)C)cc2)c1Cl
inactive: [1]
active: [2] 63.3 µM | [3] 6.33 µM | [4] 17.8 µM | [5] 22.4 µM | [6] 21.9 µM

Oc1ccc(C2(c3ccc(O)cc3)c3ccccc3-c3ccccc32)cc1
active: [2] 79.6 µM | [3] 25.2 µM | [4] 20 µM | [5] 79.6 µM
inactive: [1] | [6]

COS(=O)(=O)c1ccc(C)cc1
not listed: [7]
inactive: all other assays above

Nc1ccc(Sc2ccc(N)cc2)cc1
active: [2] 31.7 µM | [3] 5.03 µM | [4] 1.23 µM | [5] 35.6 µM
inactive: [1] | [6]

ClC1=C(Cl)C2(Cl)C3C(Cl)C(Cl)CC3C1(Cl)C2(Cl)Cl (stereo not given)
active: [3] 3.16 µM and 3.56 µM | [4] 31.6 µM and 20 µM | [6] 24.5 µM | [7] 708 nM and 2 µM
inactive: [1] | [2] | [5]

C=CC(=O)OCC(COC(=O)C=C)(COC(=O)C=C)COC(=O)C=C
inactive: [1] | [5] | [6]
active: [2] 28.3 µM | [3] 17.8 µM | [4] 14.2 µM | [7] 1.26 µM

CC(Cl)CN(C)C (stereo not given)
inactive: all assays above

CCOP(=S)(OCC)SCS(=O)(=O)CC
active: [1] 12.6 µM | [2] 39.9 µM | [3] 5.64 µM | [4] 12.6 µM | [5] 35.6 µM
inactive: [6]

[Cl][Sb]([Cl])[Cl]
not listed: [7]
inactive: all other assays above

O=[N+]([O-])c1ccc(Oc2ccc(C(F)(F)F)cc2[N+](=O)[O-])cc1
inactive: [1]
active: [2] 22.4 µM | [3] 0.894 µM | [4] 25.2 µM | [5] 31.7 µM | [6] 6.16 µM

Clc1ccc(CCC(Cn2ccnc2)Sc2c(Cl)cccc2Cl)cc1 (stereo not given)
active: [2] 2.19 µM | [3] 0.0347 µM | [4] 0.0871 µM | [5] 15.5 µM | [6] 7.56 µM
inactive: [1]

CCCCCCCCCCCCCCCCCCn1cc[n+](C)c1
active: [2] 0.888 µM | [3] 79.2 µM | [4] 50 µM | [5] 56.1 µM | [6] 6.88 µM | [7] 31.5 µM
inactive: [1]

c1ccc2cc3c(cc2c1)-c1cccc2cccc-3c12
active: [5] 0.197 µM
inactive: all other assays above

CCCN(CC)CC1COC2(CCC(C(C)(C)C)CC2)O1 (stereo not given)
active: [2] 12.6 µM | [3] 11.2 µM
inactive: [1]

CC(C)CC(C)N (stereo not given)
not listed: [7]
inactive: all other assays above

Cc1cc(Cl)ccc1O[C@H](C)C(=O)O
inactive: all assays above

CC(C)CC(C)(c1ccc(O)cc1)c1ccc(O)cc1
inactive: [1] | [2] | [5]
active: [3] 35.7 µM and 22.4 µM | [4] 28.3 µM and 17.8 µM

CC(C)(c1ccc(O)c(-c2ccccc2)c1)c1ccc(O)c(-c2ccccc2)c1
active: [2] 63.3 µM | [3] 17.8 µM | [4] 3.17 µM | [5] 35.6 µM
inactive: [1] | [6]

ClC1=C(Cl)[C@]2(Cl)[C@@H]3[C@@H]4C[C@@H]([C@H]5O[C@@H]45)[C@@H]3[C@@]1(Cl)C2(Cl)Cl
active: [2] 25.2 µM | [3] 3.17 µM
inactive: [1]

CN(CCCC(O)c1cccnc1)N=O (stereo not given)
not listed: [7]
inactive: all other assays above

Cc1cc(C(F)(C(F)(F)F)C(F)(F)F)ccc1NC(=O)c1cccc(I)c1C(=O)NC(C)(C)CS(C)(=O)=O
active: [2] 4.51 µM | [4] 20.1 µM
not listed: [7]
inactive: all other assays above

BrC(Br)Br
active: [2] 25.2 µM | [5] 44.8 µM
not listed: [7]
inactive: all other assays above

CC(C)[C@H](C(=O)OC(C#N)c1cccc(Oc2ccccc2)c1)c1ccc(OC(F)F)cc1 (stereo not given in full)
inactive: [1] | [5] | [6]
active: [2] 5.03 µM | [3] 17.8 µM | [4] 3.99 µM

NC(=O)c1ccc(N)nc1
inactive: all assays above

COP(=O)(CCC(=O)NCO)OC
inactive: all assays above

CC(Cc1ccc(C(C)(C)C)cc1)CN1C[C@@H](C)O[C@@H](C)C1 (stereo not given in full)
active: [2] 8.94 µM | [3] 31.7 µM | [4] 35.6 µM | [5] 39.9 µM | [6] 12.3 µM | [7] 22.4 µM
inactive: [1]

N#C/C=C/c1ccccc1
active: [5] 35.6 µM
inactive: all other assays above

Oc1c(Cl)c(Cl)cc(Cl)c1Cl
active: [4] 21.8 µM | [5] 69.1 µM
inactive: all other assays above

CC(C)C(=O)Cl
inactive: all assays above

N#CNC#N
inactive: all assays above

COc1ccc(/C(=C/C(=O)N2CCOCC2)c2ccc(Cl)cc2)cc1OC
inactive: [1] | [2] | [5]
active: [3] 56.4 µM | [4] 31.7 µM | [6] 12.3 µM | [7] 3.17 µM

O=C/C(Cl)=C(/Cl)C(=O)O
inactive: all assays above

BrCBr
inactive: all assays above

CCC(C)c1cc([N+](=O)[O-])cc([N+](=O)[O-])c1OC(=O)C=C(C)C (stereo not given)
inactive: [1] | [2] | [7]
active: [3] 35.6 µM | [4] 35.6 µM | [5] 35.6 µM

C[C@]12CC[C@H](O)C[C@H]1CC[C@@H]1[C@@H]2C[C@@H](O)[C@]2(C)[C@@H](C3=CC(=O)OC3)CC[C@]12O
not listed: [6]
inactive: all other assays above

c1ccc2c(c1)OCC(C1=NCCN1)O2 (stereo not given)
active: [2] 13.8 µM
inactive: all other assays above

CCOC(=O)C1(c2ccccc2)CCN(CCC(C#N)(c2ccccc2)c2ccccc2)CC1
active: [2] 4.9 µM | [3] 9.77 µM | [4] 3.09 µM | [6] 0.601 µM
inactive: [1] | [5] | [7]
